# Results taken from PubChem BioAssay (NCATS).
# Several values for one entry are separate records, joined by “and”; a condition that tells them apart may be missing. Identical values can stand only once. Values without a mark were called inactive. Inconclusive results are not listed. A call without a number means that no potency is given here. Activity calls are given as the source filed them. Unless noted, the call rests on the fitted dose curve; in most records, active means well fitted curve in the direction sought with a large enough effect; inconclusive means small, poorly fitted or top-dose-only effect, or another doubt; inactive means no such curve, though single readings can be large; an effect the other way counts as inactive or inconclusive.
# Legend:
# [1] = target: Cytochrome P450 1A2 (Homo sapiens) (UniProt P05177); assay: p450-cyp1a2 (AID 410; calls by dose curve; further: potency means the concentration at half of the fitted maximal effect)
# How it was run: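 Read-out is luminescence from luciferin produced by CYP1A2 demethylation of Luciferin-ME (100uM, at Km). Detection reagent stopped the 60 min NADPH-dependent reaction; signals were normalized to 57 uM furafylline.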
# [2] = target: Glucocorticoid receptor (Homo sapiens) (UniProt P04150); assay: GR-GFP Redistribution (AID 450;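 active means compounds whose dose series gives a full or clear partial fitted curve of increased nuclear translocation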; further: potency means the concentration at half of the fitted maximal effect); conditions: U2OS GR-GFP nuclear translocation, laser cytometry, 2 h
# [3] = target: Glucocorticoid receptor (Homo sapiens) (UniProt P04150); assay: GR-EFC Redistribution (AID 451; calls by dose curve; further: potency means the concentration at half of the fitted maximal effect); conditions: CHO-K1 GR-EFC translocation, beta-gal luminescence, 2 h
# How it was run: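 Translocation of GR-ED fusion to nuclear EA restores b-gal, read by luminescence after 1 h room-temperature detection. Engineered CHO-K1 biosensor cells, 1,000/well, exposed 2 h at 37 C to titrations up to 46 uM final.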
# [4] = target: Mitogen-activated protein kinase 10 (Mus musculus) (UniProt Q61831); assay: JNK3 AlphaScreen Assay (AID 530; active means well fitted curve in either direction with a large enough effect, not every such curve was filed as active;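 further: kinase came from lysate of stimulated human HepG2 cells; signal reports phosphorylation of biotinylated GST-cJun 1-79 at Ser73 with 10 µM ATP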)
# How it was run: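 Kinase buffer: 20 mM Tris-HCl pH 7.6, 10 mM MgCl2, 1 mM DTT, 0.1 mM Na3VO4, 0.01% Tween-20; ATP 10 uM. Substrate biotin-GST-cJun(1-79), enzyme from activated HepG2 lysates. Detection by Ser73 phospho-antibody AlphaScreen.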
# [5] = target: 3',5'-cyclic-AMP phosphodiesterase 4B (Homo sapiens) (UniProt Q07343); assay: qHTS Assay for Inhibitors of PDE-IV (AID 607; active means well fitted activation curve with a large enough effect in the main read-out, with a control signal flat, not every such curve was filed as active)
# How it was run: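 HEK293 ACTOne cells with CNG channel (1000/well), endogenous PDE4; membrane potential dye, compounds up to 22.9 uM final. Fluorescence Ex 535/Em 590; RO 20-1724 (100 uM final) as reference.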
# [6] = target: Cytochrome P450 2D6 (Homo sapiens) (UniProt P10635); assay: qHTS Assay for Inhibitors and Substrates of Cytochrome P450 2D6 (AID 891); further: nearly all actives have a fitted effect of over 60% in size; further: potency means the concentration at half of the fitted maximal effect;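 on activity change, negative = inhibition: luciferin methyl ether substrate demethylated by CYP2D6 with NADPH regeneration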
# How it was run: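 Luminescent read-out of luciferin formed by 5 nM human CYP2D6 demethylating 30 uM Luciferin-ME EGE (Km level) over 60 min at room temperature after NADPH regeneration addition. Data normalized to full inhibition by 1.43 uM quinidine.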
# [7] = target: Ubiquitin carboxyl-terminal hydrolase 1 (Homo sapiens) (UniProt O94782); assay: Inhibitors of USP1/UAF1: Pilot qHTS (AID 504865);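 further: rhodamine fluorescence freed from ubiquitin-rhodamine substrate followed over time; top concentration of the series differs between compounds; nearly all actives have a fitted effect of over 35% in size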
# How it was run: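 1nM USP1/UAF1 + cpd, 15 min RT; start w/ Ub-Rho 150nM final; kinetic FL 480/540 nm, 6 reads q60 s. Buffer 50mM HEPES pH 7.8, 0.5mM EDTA, 1mM TCEP, 0.01% Tween-20, 0.1 mg/ml BSA.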
# [8] = target: DNA dC->dU-editing enzyme APOBEC-3G (Homo sapiens) (UniProt Q9HC16); assay: qHTS for inhibitors of Vif-A3G interactions: Validation (AID 588379); further: potency means the concentration at half of the fitted maximal effect
# How it was run: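 Yellow fluorescence (Ex 488, Em 500-530) of Vif-coexpressing HeLa A3G-eYFP cells, scanned by Acumen cytometer, reports blocked A3G degradation. Cells plated at 700/well overnight at 37 deg C before compound addition, then a further overnight compound incubation at 37 deg C.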
# [9] = test system: Zika virus NS2B-NS3 protease; assay: Primary screen GU AMC qHTS for Zika virus inhibitors (AID 1347154); further: nearly all actives have a fitted effect of over 70% in size
# How it was run: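 Fluorogenic AMC-substrate cleavage by noncovalent NS2B-NS3 protease complex (25 nM, pH 8.0 Tris buffer with Tween 20) followed for 15 minutes at room temperature (~20% conversion). Percent inhibition from ex340/em450 signal change, fitted by 4-parameter Hill equation.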
# [10] = Primary qHTS for small molecule stabilizers of the endoplasmic reticulum resident proteome: Secreted ER Calcium Modulated Protein (SERCaMP) assay (AID 1508630)
# How it was run: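 The SH-SY5Y reporter protocol was run at 3 concentrations up to 38.3 uM (primary) or 11 concentrations (follow-up): 16 h compound, 100 nM thapsigargin for 4 h, then extracellular luciferase luminescence.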
# [11] = AP1 Signaling Pathway (AID 357; active means well fitted curve in either direction with a large enough effect, not every such curve was filed as active;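 further: ME-180 reporter cells stimulated with EGF at its EC50 level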); conditions: ME-180 (cervical carcinoma) AP-1-bla reporter, EGF-induced, beta-lactamase ratio, 5 h; at 38 µM (top of the series)
# How it was run: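 Read-out was the 460nm/530nm emission ratio (excitation 405nm) after CCF4 loading for 2.5 hours at room temperature. Cells carried an AP-1-driven beta-lactamase reporter, were stimulated with EC50 EGF plus compound for 5 hours, and AC50 values came from titrations.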
# [12] = NFAT Signaling Pathway (AID 444; active means well fitted curve in either direction with a large enough effect, not every such curve was filed as active;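 further: carbachol stimulus at about its EC50 of 1 µM final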); conditions: Jurkat NFAT-bla M1, carbachol, beta-lactamase ratio, 5 h; at 38 µM (top of the series)
# How it was run: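 Read-out: CCF4 FRET ratio (460 nm/530 nm) after 1 h RT dye loading, used for %activity and AC50 from titration series. Cells: Jurkat NFAT-β-lactamase/M1 line, treated with compound plus 1 uM carbachol for 5 h, 37 °C.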
# [13] = target: Guanine nucleotide-binding protein G(i) subunit alpha-1 (Homo sapiens) (UniProt P63096); assay: qHTS Assay for Inhibitors of RGS12 GoLoco Motif Activity (Green Fluorophore) (AID 879);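 further: negative values mean loss of peptide binding seen as reduced polarization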
# How it was run: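 A drop in FITC polarization marked displacement of the FITC-tagged RGS12 GoLoco peptide (10 nM) from Gαi1 (50 nM). Compounds were incubated 10 min at room temperature in Tris pH 7.5 buffer containing 150 mM NaCl, 0.1 mM GDP and 0.05% NP40; unlabeled peptide titration served as control.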
# [14] = target: Cytochrome P450 2C9 (Homo sapiens) (UniProt P11712); assay: qHTS Assay for Inhibitors and Substrates of Cytochrome P450 2C9 (AID 883); further: nearly all actives have a fitted effect of over 60% in size; further: potency means the concentration at half of the fitted maximal effect
# How it was run: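 Luminescent read-out of deoxyluciferin hydroxylation, normalized to 57uM sulphaphenazole (AC100). Reaction: 10nM enzyme, 100uM Luciferin-H (equal to KM), 25mM KPO4, 10 min compound preincubation, then 60 min with NADPH regeneration, both at 37C.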
# [15] = target: Cytochrome P450 3A4 (Homo sapiens) (UniProt P08684); assay: qHTS Assay for Inhibitors and Substrates of Cytochrome P450 3A4 (AID 884); further: potency means the concentration at half of the fitted maximal effect; nearly all actives have a fitted effect of over 50% in size
# How it was run: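 Luminescent readout of luciferin produced by CYP3A4 (20 nM) dealkylation of Luciferin-PPXE, 25 uM (its KM). NADPH-driven reaction ran 60 min at RT after 10 min compound preincubation; data scaled to 57 uM ketoconazole as 100% inhibition.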
# [16] = target: Cytochrome P450 3A4 (Homo sapiens) (UniProt P08684); assay: qHTS Assay for Activators of Cytochrome P450 3A4 (AID 885); further: nearly all actives have a fitted effect of over 65% in size
# How it was run: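 Human CYP3A4 dealkylates Luciferin-PPXE to luciferin, which luciferase detection converts to light. Substrate was at its KM (25uM), buffer 200mM KPO4, reaction 60 min at RT.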
# [17] = target: Cytochrome P450 2C19 (Homo sapiens) (UniProt P33261); assay: qHTS Assay for Inhibitors and Substrates of Cytochrome P450 2C19 (AID 899); further: nearly all actives have a fitted effect of over 60% in size; further: potency means the concentration at half of the fitted maximal effect
# How it was run: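 Luminescence readout of luciferin formed from 10uM Luciferin-H EGE (KM level) by 5 nM CYP2C19 in 50mM KPO4. 60 min NADPH-driven reaction at 37C after 10 min compound preincubation; data scaled to 57uM ketoconazole inhibition.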
# [18] = qHTS Assay for Identification of Small Molecule Agonists for Thrombopoietin (TPO) Signaling Pathway (AID 917)
# How it was run: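 Ba/F3 (mouse) + hTPO receptor + GpIIb-promoter luciferase; IL-3 withdrawn overnight; compound + 26 pM TPO (EC50), 24 hrs, 37 C, 5% CO2; Steadylite luminescence, 10 min RT.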
# [19] = target: Muscarinic acetylcholine receptor M1 (Rattus norvegicus) (UniProt P08482); assay: qHTS Assay for Antagonists of Acetylcholine Muscarinic M1 Receptor: Kinetic Measurement of Intracellular Calcium Response (AID 943); further: potency means the concentration at half of the fitted maximal effect; nearly all actives have a fitted effect of over 75% in size
# How it was run: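 Quantitative HTS in CHO-M1 (rat receptor) cells: 10 min compound exposure ahead of 100 nM carbachol, Fluo-4 fluorescence followed 4 min, value expressed as peak-to-basal ratio.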
# [20] = target: Pyruvate kinase (Leishmania mexicana) (UniProt Q27686); assay: qHTS Validation Assay for Inhibitors of Leishmania Mexicana Pyruvate Kinase (AID 945)
# How it was run: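 Purified LmPYK (E451W mutant, 0.2 nM) was incubated 1 h at room temperature with 0.5 mM PEP and 0.1 mM ADP in 50 mM imidazole pH 7.2, 50 mM KCl, 7 mM MgCl2; ATP formed was read by PKLight luminescence, normalized to DMSO wells.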
# [21] = target: Pyruvate kinase PKM (Homo sapiens) (UniProt P14618); assay: qHTS Assay for Activators of Human Muscle Pyruvate Kinase (AID 954; active means well fitted curve in the direction sought with a large enough effect, not every such curve was filed as active)
# How it was run: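 Compound pinned into substrate mix (0.5 mM PEP, 0.1 mM ADP), then 0.1 nM PKM2 added; 1 h, RT. Stop/detection luciferase reagent added, luminescence read. Normalized to no-inhibition and no-enzyme or reference-inhibitor controls.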
# [22] = target: alpha-glucosidase (Oryza sativa, rice) (UniProt Q653V4); assay: Counterscreen for Glucocerebrosidase Inhibitors: qHTS Assay for Rice alpha-Glucosidase at pH 5.0 (AID 997)
# How it was run: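 Endpoint fluorogenic assay at pH 5.0: compounds (0.7 nM to 77 uM) titrated against 4 nM rice enzyme and 400 uM 4-MU-alpha-glucoside for 20 min at room temperature; NaOH/glycine stop, read ex 365/em 440 nm, Hill-fitted AC50.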
# [23] = target: Muscarinic acetylcholine receptor M1 (Rattus norvegicus) (UniProt P08482); assay: qHTS Assay for Antagonists of Acetylcholine Muscarinic M1 Receptor: Measurement of IP-One Response (AID 944); further: potency means the concentration at half of the fitted maximal effect; nearly all actives have a fitted effect of over 75% in size
# How it was run: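 Antagonism was measured as loss of carbachol-driven (EC80) IP1 accumulation in CHO cells carrying rat M1, using a homogeneous IP-One TR-FRET kit read at 620 and 665 nm.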
# Chain of DNA dC->dU-editing enzyme APOBEC-3G (Homo sapiens) (Q9HC16 whole entry, looked up): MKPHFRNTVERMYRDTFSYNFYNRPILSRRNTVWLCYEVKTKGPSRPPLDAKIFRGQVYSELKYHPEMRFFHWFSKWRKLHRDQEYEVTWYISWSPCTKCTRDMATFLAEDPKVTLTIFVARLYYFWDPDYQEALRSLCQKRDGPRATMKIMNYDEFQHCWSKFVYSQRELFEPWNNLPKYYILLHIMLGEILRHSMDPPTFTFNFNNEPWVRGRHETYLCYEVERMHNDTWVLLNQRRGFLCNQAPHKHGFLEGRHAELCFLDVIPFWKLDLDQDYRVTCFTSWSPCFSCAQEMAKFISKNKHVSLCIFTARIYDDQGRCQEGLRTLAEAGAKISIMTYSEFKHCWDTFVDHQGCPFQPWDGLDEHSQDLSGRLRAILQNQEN
# Chain of 3',5'-cyclic-AMP phosphodiesterase 4B (Homo sapiens) (Q07343 whole entry, looked up): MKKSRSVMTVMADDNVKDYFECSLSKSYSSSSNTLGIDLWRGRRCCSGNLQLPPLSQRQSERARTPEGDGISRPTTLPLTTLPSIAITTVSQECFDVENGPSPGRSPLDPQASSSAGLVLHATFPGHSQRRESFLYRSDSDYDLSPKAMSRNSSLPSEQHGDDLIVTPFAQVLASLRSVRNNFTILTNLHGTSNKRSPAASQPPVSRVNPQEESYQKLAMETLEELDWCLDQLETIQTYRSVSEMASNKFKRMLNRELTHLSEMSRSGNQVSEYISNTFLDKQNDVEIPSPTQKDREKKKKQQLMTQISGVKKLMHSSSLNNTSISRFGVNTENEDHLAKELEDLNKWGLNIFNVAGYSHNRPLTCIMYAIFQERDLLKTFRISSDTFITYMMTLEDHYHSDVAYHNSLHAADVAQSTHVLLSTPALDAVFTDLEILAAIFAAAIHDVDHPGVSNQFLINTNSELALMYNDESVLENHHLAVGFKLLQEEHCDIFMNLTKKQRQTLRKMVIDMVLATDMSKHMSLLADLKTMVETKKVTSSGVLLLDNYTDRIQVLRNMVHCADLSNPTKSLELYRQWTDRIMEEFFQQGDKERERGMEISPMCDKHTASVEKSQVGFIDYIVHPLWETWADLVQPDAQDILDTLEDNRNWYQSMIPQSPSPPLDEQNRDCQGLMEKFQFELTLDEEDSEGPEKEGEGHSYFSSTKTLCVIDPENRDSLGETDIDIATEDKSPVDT
# Chain of Glucocorticoid receptor (Homo sapiens) (P04150 whole entry, looked up, the tested form may be a part): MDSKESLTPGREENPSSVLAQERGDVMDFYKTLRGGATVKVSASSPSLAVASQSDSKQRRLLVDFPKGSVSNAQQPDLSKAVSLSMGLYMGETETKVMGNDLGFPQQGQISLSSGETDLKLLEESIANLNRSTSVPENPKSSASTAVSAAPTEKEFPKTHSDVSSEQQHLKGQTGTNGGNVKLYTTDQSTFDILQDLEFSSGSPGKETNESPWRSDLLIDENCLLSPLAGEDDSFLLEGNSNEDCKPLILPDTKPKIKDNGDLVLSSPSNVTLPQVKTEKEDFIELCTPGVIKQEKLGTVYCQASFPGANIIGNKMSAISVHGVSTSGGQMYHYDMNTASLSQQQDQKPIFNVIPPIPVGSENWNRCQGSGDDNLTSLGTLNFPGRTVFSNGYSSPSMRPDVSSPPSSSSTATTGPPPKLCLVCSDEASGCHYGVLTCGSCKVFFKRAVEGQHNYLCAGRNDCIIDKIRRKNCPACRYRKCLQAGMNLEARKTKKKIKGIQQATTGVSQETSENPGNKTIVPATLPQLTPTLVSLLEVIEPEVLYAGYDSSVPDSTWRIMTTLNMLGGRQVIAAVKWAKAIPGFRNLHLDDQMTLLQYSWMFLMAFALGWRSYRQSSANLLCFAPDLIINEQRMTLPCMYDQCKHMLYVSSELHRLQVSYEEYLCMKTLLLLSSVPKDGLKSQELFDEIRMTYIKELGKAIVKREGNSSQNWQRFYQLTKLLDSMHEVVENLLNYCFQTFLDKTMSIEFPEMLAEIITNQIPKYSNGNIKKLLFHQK
# Chain of Cytochrome P450 2C9 (Homo sapiens) (P11712 whole entry, looked up): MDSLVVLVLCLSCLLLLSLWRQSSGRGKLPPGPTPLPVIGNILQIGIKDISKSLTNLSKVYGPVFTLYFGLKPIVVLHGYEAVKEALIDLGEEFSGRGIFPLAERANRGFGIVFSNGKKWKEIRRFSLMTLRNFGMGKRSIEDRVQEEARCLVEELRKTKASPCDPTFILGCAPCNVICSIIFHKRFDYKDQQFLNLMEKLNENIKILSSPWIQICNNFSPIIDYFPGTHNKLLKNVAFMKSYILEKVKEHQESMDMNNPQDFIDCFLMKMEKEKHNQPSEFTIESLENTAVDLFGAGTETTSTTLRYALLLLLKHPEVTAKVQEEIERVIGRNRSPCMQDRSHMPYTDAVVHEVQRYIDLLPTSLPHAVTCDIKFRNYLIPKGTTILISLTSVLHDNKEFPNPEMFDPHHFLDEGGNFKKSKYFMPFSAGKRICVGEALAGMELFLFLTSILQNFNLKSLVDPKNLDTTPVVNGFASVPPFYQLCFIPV
# Chain of Cytochrome P450 1A2 (Homo sapiens) (P05177 whole entry, looked up): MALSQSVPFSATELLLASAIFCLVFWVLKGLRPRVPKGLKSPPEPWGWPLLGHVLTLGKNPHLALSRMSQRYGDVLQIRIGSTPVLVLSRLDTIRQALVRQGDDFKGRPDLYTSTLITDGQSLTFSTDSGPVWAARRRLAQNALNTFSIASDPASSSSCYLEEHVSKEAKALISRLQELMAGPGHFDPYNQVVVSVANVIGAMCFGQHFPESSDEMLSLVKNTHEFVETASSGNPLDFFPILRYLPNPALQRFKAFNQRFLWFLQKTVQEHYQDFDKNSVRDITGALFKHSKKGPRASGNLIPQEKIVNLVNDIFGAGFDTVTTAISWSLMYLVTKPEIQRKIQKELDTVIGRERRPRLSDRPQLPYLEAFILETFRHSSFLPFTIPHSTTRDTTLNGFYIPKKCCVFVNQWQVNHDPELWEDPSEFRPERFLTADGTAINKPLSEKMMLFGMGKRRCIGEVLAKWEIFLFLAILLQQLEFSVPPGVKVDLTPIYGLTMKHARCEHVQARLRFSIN
# Chain of Ubiquitin carboxyl-terminal hydrolase 1 (Homo sapiens) (O94782 whole entry, looked up): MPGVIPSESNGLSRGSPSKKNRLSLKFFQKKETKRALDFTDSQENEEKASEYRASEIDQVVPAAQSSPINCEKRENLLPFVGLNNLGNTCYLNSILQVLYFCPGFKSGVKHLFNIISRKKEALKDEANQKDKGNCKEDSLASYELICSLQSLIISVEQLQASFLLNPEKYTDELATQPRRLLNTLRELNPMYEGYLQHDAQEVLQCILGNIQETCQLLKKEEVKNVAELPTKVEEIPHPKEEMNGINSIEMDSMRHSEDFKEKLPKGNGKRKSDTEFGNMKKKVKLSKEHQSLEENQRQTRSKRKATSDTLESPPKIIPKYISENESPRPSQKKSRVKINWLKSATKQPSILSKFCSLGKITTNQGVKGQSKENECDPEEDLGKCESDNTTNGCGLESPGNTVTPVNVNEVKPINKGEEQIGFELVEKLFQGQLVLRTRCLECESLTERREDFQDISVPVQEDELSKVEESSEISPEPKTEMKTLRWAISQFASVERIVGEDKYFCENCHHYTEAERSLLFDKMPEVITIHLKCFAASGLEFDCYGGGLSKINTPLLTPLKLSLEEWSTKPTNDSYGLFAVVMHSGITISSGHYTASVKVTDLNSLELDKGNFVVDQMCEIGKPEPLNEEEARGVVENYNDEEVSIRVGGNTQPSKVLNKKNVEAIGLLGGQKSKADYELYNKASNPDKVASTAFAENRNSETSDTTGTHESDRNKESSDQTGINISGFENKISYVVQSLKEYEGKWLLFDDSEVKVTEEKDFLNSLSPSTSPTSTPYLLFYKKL
# Chain of Cytochrome P450 3A4 (Homo sapiens) (P08684 whole entry, looked up): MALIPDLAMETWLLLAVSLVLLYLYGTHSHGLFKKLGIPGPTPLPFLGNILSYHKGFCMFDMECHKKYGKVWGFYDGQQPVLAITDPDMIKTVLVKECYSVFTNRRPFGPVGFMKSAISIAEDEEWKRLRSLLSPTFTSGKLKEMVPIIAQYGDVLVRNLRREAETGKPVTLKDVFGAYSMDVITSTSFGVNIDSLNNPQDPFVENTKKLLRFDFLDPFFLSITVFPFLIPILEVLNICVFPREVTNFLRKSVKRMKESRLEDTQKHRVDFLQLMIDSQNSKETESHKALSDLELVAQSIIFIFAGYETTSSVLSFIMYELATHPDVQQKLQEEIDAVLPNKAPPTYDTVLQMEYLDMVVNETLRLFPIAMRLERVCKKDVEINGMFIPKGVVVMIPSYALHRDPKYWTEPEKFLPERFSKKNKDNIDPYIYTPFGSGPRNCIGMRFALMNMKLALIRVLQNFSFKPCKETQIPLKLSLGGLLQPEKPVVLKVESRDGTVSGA
# Chain of Pyruvate kinase (Leishmania mexicana) (Q27686 2-499 E452W): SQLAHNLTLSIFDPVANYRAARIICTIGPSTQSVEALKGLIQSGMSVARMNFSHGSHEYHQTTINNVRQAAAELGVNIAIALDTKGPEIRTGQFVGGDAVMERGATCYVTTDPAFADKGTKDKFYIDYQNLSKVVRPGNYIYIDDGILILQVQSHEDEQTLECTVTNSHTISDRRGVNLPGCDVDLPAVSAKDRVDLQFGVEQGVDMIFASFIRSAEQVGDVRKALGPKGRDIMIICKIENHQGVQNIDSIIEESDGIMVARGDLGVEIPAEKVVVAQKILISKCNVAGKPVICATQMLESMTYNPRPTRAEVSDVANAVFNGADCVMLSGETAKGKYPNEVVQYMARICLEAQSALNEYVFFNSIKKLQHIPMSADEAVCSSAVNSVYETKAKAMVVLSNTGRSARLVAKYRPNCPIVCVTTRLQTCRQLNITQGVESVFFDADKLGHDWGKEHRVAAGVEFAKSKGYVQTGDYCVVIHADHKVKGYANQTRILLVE
compound,measurement,setting,value
CC[N+](CC)(CC)CCOc1ccc(/C=C\c2ccccc2)cc1,Potency,[1],31.6 µM (active)
same,Potency,[2],> 46 µM
same,Potency,[3],> 46 µM
same,Potency,[4],inactive
same,Potency,[5],inactive
same,Potency,[6],7.94 µM (active)
same,Potency,[7],inactive
same,Potency,[8],inactive
same,Potency,[9],inactive
same,Potency,[10],inactive
CC#CCOC(=O)c1c(C)nc2sc3c(c2c1N)CC[C@@H](O)C3,"activity change, negative = inhibition",[11],-15.6%
same,Potency,[1],398 nM (active) and 25.1 nM (active)
same,"activity change, negative = inhibition",[12],-25.8%
same,Potency,[2],> 46 µM
same,Potency,[3],> 46 µM
same,Potency,[4],inactive
same,Potency,[5],inactive
same,outcome,[13],inactive
same,Potency,[14],inactive
same,Potency,[15],3.16 µM (active)
same,Potency,[16],inactive
same,Potency,[6],inactive
same,Potency,[17],inactive
same,Potency,[18],inactive
same,Potency,[19],5.01 µM (active)
same,Potency,[20],inactive
same,outcome,[21],inactive
same,outcome,[22],inactive
same,Potency,[8],inactive
same,Potency,[9],inactive
same,Potency,[10],inactive
CCCCC#Cc1nc(NC)c2ncn([C@@H]3O[C@@H](CO)[C@H](O)[C@H]3O)c2n1,Potency,[1],31.6 µM (active)
same,Potency,[2],> 46 µM
same,Potency,[3],> 46 µM
same,Potency,[4],inactive
same,Potency,[5],inactive
same,Potency,[14],0.631 µM (active)
same,Potency,[7],inactive
same,Potency,[8],inactive
same,Potency,[9],inactive
same,Potency,[10],inactive
C#C[C@]1(O)CC[C@H]2[C@H]3CCC4=Cc5oncc5C[C@]4(C)[C@@H]3CC[C@]21C,Potency,[1],12.6 µM (active)
same,Potency,[2],> 46 µM
same,Potency,[3],> 46 µM
same,outcome,[13],inactive
same,Potency,[16],inactive
same,Potency,[23],7.94 µM (active)
same,Potency,[20],inactive
same,outcome,[21],inactive
same,outcome,[22],inactive
same,Potency,[7],inactive
same,Potency,[8],inactive
same,Potency,[9],inactive
same,Potency,[10],inactive
O=C(Cc1ccccc1)Nc1nc2ccc(Cl)cc2c2nc(-c3ccco3)nn12,Potency,[1],0.2 µM (active)
same,Potency,[2],> 46 µM
same,Potency,[3],> 46 µM
same,Potency,[4],inactive
same,Potency,[5],inactive
same,Potency,[14],3.16 µM (active)
same,Potency,[16],inactive
same,Potency,[17],1.58 µM (active)
same,Potency,[7],inactive
same,Potency,[8],21.1 µM (active)
same,Potency,[9],inactive
same,Potency,[10],inactive
O=C(O)Cc1cc2ccccc2nc1C(=O)O,Potency,[1],inactive
same,Potency,[2],> 46 µM
same,Potency,[3],> 46 µM
same,Potency,[4],inactive
same,Potency,[5],inactive
same,Potency,[7],inactive
same,Potency,[8],inactive
same,Potency,[9],inactive
same,Potency,[10],inactive
CC[C@]1(O)C[C@@H]2CN(CCc3c([nH]c4ccccc34)[C@](C(=O)OC)(c3cc4c(cc3OC)N(C)[C@H]3[C@](O)(C(=O)OC)[C@@H](C(=O)OC)[C@@]5(CC)C=CCN6CC[C@@]43[C@@H]65)C2)C1,Potency,[1],inactive
same,Potency,[2],> 46 µM
same,Potency,[3],> 46 µM
same,Potency,[4],inactive
same,Potency,[16],inactive
same,Potency,[7],inactive
same,Potency,[8],inactive
same,Potency,[9],inactive
same,Potency,[10],inactive
